Giardia kill: kills Giardia lamblia; Giardia lamblia trophozoite viability; activity change, % at 7.66 µM, hits read low; hit rate 0.15% among 340,000; AID 540267; in the data active = activity change below about -80%; inconclusive = between about -30% and that limit;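 note: parasites exposed to compound for two days anaerobically before the ATP read; % is set by controls: 0 for no effect and ±100 for the full control effect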
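Luminescence from cellular ATP indicates surviving trophozoites (100 cells/well) following 48 hrs anaerobic compound treatment at 37 deg C; signal develops 15-30 min at room temperature.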
mIDH1 inhibitor: inhibitors of human mutant IDH1 R132H; hit rate 0.093% among 390,000; Potency, µM (top dose mostly 76.6 µM), for the others: top-dose activity change, negative = inhibition, usual class: inhibitors; IDH1-R132H enzyme, NADPH consumption, diaphorase/resazurin fluorescence; note: potency is the fitted concentration of half-maximal effect; % is set by controls: 0 for no effect and ±100 for the full control effect; nearly all actives have a fitted effect of over 65% in size
Target sequence (O75874 whole entry R132H, stated change not applied): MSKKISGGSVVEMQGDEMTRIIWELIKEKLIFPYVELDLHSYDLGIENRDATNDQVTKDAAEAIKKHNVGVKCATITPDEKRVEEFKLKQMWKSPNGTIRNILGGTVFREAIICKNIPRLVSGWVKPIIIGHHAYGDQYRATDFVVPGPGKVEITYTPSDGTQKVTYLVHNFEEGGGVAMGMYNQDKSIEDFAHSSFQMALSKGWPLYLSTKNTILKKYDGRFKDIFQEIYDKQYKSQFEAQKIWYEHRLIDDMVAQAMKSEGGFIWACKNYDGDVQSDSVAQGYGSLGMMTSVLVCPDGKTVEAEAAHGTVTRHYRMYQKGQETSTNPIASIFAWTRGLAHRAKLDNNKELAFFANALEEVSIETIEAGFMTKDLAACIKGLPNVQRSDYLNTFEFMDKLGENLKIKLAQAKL
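IDH1-R132H (0.5 ug/mL) preincubated 30 min with compound, then NADPH (0.016 mM) and alpha-KG (2 mM) added; 80 min at RT, pH 7.5. Remaining NADPH coupled via diaphorase/resazurin to fluorescence (540/590 nm); concentration-response curves normalized to no-enzyme control.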
rTrxR1 inhibitor: blocks rat thioredoxin reductase 1. O89049. recombinant rTrxR1, NADPH fluorescence consumption, selenite substrate. Potency, µM (doses to about 114 µM), for the others: top-dose activity change, negative = inhibition, most hits filed as inhibitors. hit rate 1% among 390,000; note: potency is the fitted concentration of half-maximal effect; % is set by controls: 0 for no effect and ±100 for the full control effect; nearly all actives have a fitted effect of over 65% in size
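Rat TrxR1 (90 nM in the dispensed reagent) was pre-reduced with 400 uM NADPH for 5 min at room temperature, then incubated with compound for 15 min. After 400 uM selenite was added, NADPH fluorescence (Ex 340/Em 450 nm) was followed for 8 min.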
TrxR1 substrate: rat thioredoxin reductase 1 substrate activity; AID 588456; O89049; hit rate 0.01% among 390,000; Potency, µM (titrated, usually from 114 µM), for the others: at the top dose activity change, negative = substrate turnover; purified TrxR1 substrate turnover, NADPH consumption readout; note: potency is the fitted concentration of half-maximal effect; % is set by controls: 0 for no effect and ±100 for the full control effect; nearly all actives have a fitted effect of over 50% in size
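Rat TrxR1, dispensed at 90 nM, was prereduced with 400 uM NADPH (final) for 5 min at ~22 deg C, then incubated with compound 15 min before 400 uM selenite. A first-read NADPH fluorescence drop versus no-compound background flagged substrates.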
BRCA1 expr up: increases BRCA1 expression | MCF7-BRCA1-FFLuc reporter, luminescence, 48 h; response scale: scaled: vehicle 0%, 10 µM genistein 100% | Potency, µM (titrated, usually from 46.1 µM), without a hit: at the highest dose activation, actives largely listed as activators | hit rate 1.1% among 380,000 | AID 624202; note: potency is the fitted concentration of half-maximal effect; nearly all actives have a fitted effect of over 80% in size
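Quantitative HTS in MCF7 cells stably reporting BRCA1 expression via firefly luciferase. Compound treatment lasts 48 h at 37 °C in phenol-red free MEM. Activation is expressed relative to genistein at 10 microM and DMSO.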
IL2 activator: activators of IL-2; IL-2 activation reporter assay, cell-based qHTS; stimulated with anti-CD3/CD4/CD28 beads; in transgenic mouse T cells; activation, % (series mostly up to about 46 µM); AID 652025; hit rate 0.065% among 360,000; in the data active = activation above about 50%; inconclusive = mostly about 30% to 49%; note: 0% is about no effect
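Unstimulated transgenic mouse T cells preincubated 60 min with compound, then stimulated with anti-CD3/anti-CD4-coated beads plus anti-CD28 for 18 h at 37 degrees C. IL-2 response read as EGFP and DsRed fluorescence by plate cytometry.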
* marks the source's active call; other numbers are inactive results; ! = a repeat was not active; [ ] = dose if it differs, or a comment. Hits are enriched below; roughly 2.2% of the tested compounds scored in any of these assays. Unless noted, calls come from the whole dose curve; as a rule, active = well fitted curve in the direction sought with a large enough effect; inconclusive = small, poorly fitted or top-dose-only effect, or another doubt; inactive = no such curve, though single readings can be large; an effect the other way counts as inactive or inconclusive.

C=CCN1C(=O)NC(=O)/C(=C\c2ccc(-c3ccccc3[N+](=O)[O-])o2)C1=O was read as Giardia kill 6, mIDH1 inhibitor 13%, rTrxR1 inhibitor -9%[57.1 µM], TrxR1 substrate 19%[57.1 µM], BRCA1 expr up -32% and IL2 activator -4.
Screening Oc1ccc2c3c1O[C@H]1[C@@H](O)CC[C@@]4(O)[C@@H](C2)N(CC2CCC2)CC[C@]314 returned Giardia kill -28, mIDH1 inhibitor -10%, rTrxR1 inhibitor 0%, TrxR1 substrate -2%, BRCA1 expr up 7% and IL2 activator 0.
For CCOC(=O)c1c(-n2c(C)cc(/C=C3/C(=O)NC(=O)N(CC)C3=O)c2C)sc2c1CCCC2 the results were Giardia kill 3, mIDH1 inhibitor inconclusive, rTrxR1 inhibitor -9%[57.1 µM], TrxR1 substrate -11%, BRCA1 expr up 3% and IL2 activator 0.
`CCc1ccc(N2C(=O)NC(=O)/C(=C/c3cccn3CCOc3ccc(C)cc3)C2=O)cc1` gave Giardia kill 18, mIDH1 inhibitor -13%, rTrxR1 inhibitor -20%, TrxR1 substrate -5%, BRCA1 expr up -11% and IL2 activator 0.
C=CCN1CCc2cccc3c2[C@H]1Cc1ccc(O)c(O)c1-3 was read as Giardia kill -1, mIDH1 inhibitor -7%, rTrxR1 inhibitor 20µM*, TrxR1 substrate 18%[57.1 µM], BRCA1 expr up -39% and IL2 activator 0.
O=C1NC(=O)N(c2ccccc2F)C(=O)/C1=C/c1ccc(Sc2nc3ccccc3[nH]2)o1 was read as Giardia kill -3, mIDH1 inhibitor inconclusive, rTrxR1 inhibitor inconclusive, TrxR1 substrate 2%, BRCA1 expr up 4% and IL2 activator 1.
For COc1cccc(N2C(=O)/C(=C/c3ccc(C)o3)C(=O)NC2=S)c1 the results were Giardia kill -12, mIDH1 inhibitor 7%, rTrxR1 inhibitor 25µM*, TrxR1 substrate -1%, BRCA1 expr up -24% and IL2 activator 0.
`NCC(=O)c1ccccc1` gave Giardia kill 0, mIDH1 inhibitor -10%, rTrxR1 inhibitor 16%, TrxR1 substrate 3%, BRCA1 expr up 18% and IL2 activator 0.
Screening COc1ccc(CN2CCNCC2)cc1 returned Giardia kill inconclusive, mIDH1 inhibitor -2%, rTrxR1 inhibitor 35µM*, TrxR1 substrate -1%, BRCA1 expr up 12% and IL2 activator 0.
For CCOc1cc(/C=C2/C(=O)NC(=O)N(c3ccc(CC)cc3)C2=O)ccc1OC(=O)c1cccs1 the results were Giardia kill 3, mIDH1 inhibitor 0%, rTrxR1 inhibitor 18µM*, TrxR1 substrate -3%, BRCA1 expr up -12% and IL2 activator 1.
For c1ccc(CCN2CCCC2)cc1 the results were rTrxR1 inhibitor 14% and TrxR1 substrate 7%.
`O=C1NC(=S)NC(=O)C1=Cc1cccn1-c1ccc(O)cc1` gave Giardia kill -3, mIDH1 inhibitor 13%, rTrxR1 inhibitor 20µM*, TrxR1 substrate 1%, BRCA1 expr up -50% and IL2 activator 0.
`COc1cc(/C=C(/C)[N+](=O)[O-])ccc1OCc1ccccc1Cl` gave Giardia kill -17, mIDH1 inhibitor 46µM*, rTrxR1 inhibitor inconclusive, TrxR1 substrate -1%, BRCA1 expr up -96% and IL2 activator -2.
For O=C1NC(=S)NC(=O)C1Cc1ccccc1 the results were Giardia kill 7, mIDH1 inhibitor -1%, rTrxR1 inhibitor 12%[11.4 µM], TrxR1 substrate 10%[57.1 µM], BRCA1 expr up -13% and IL2 activator -5.
COc1ccccc1-n1c(O)c(/C=N/NC(=S)Nc2ccccc2)c(=O)[nH]c1=S was read as Giardia kill -12, mIDH1 inhibitor 1%, rTrxR1 inhibitor 10µM*, TrxR1 substrate 2%, BRCA1 expr up 43% and IL2 activator 0.
`c1ccc(CCN2CCCCC2)cc1` gave rTrxR1 inhibitor 12% and TrxR1 substrate 9%.
For COc1ccc(CCNC(=O)c2cnc3sc(N4CCCCCC4)nn3c2=O)cc1 the results were mIDH1 inhibitor -4%, rTrxR1 inhibitor -4% and TrxR1 substrate 88%.
`C[C@@H]1O[C@@H](O[C@H]2C[C@@H](O)[C@]3(CO)[C@@H]4C(CC[C@]3(O)C2)[C@@]2(O)CC[C@H]([C@@H]3COC(=O)C3)[C@@]2(C)C[C@H]4O)[C@H](O)[C@H](O)[C@H]1O` (stereo not given in full) gave rTrxR1 inhibitor -9%[57.1 µM] and TrxR1 substrate -4%[57.1 µM].
O=c1c2cc(N3CCOCC3)ccc2[nH]c(=S)n1Cc1ccc(Cl)cc1 was read as Giardia kill 11, mIDH1 inhibitor -2%, rTrxR1 inhibitor 8%, TrxR1 substrate 9%, BRCA1 expr up 11µM* and IL2 activator 1.
For S=c1[nH]c2cc(Br)cnc2[nH]1 the results were Giardia kill -8, mIDH1 inhibitor -6%, rTrxR1 inhibitor inconclusive, TrxR1 substrate 5%[57.1 µM], BRCA1 expr up -6% and IL2 activator 1.
For Cc1cc(/C=C/c2ccnc3ccccc23)ccc1N(CCCl)CCCl the results were rTrxR1 inhibitor -33%, TrxR1 substrate 1% and BRCA1 expr up 0%.
`CCOc1cc(C=C2C(=O)NC(=S)NC2=O)ccc1O` gave Giardia kill 10, mIDH1 inhibitor -7%, rTrxR1 inhibitor -78%[57.1 µM], TrxR1 substrate -1%[2.29 µM], BRCA1 expr up 1% and IL2 activator -1.
Screening O=C(CCl)NN=C(c1ccccc1)c1ccccc1 returned Giardia kill 36, mIDH1 inhibitor 0%, rTrxR1 inhibitor 14µM*, TrxR1 substrate 7%[57.1 µM], BRCA1 expr up 0% and IL2 activator 0.
For Cc1ccc(C(=O)c2cn(CC(=O)Nc3ccc(C(C)C)cc3)c3nc(C)ccc3c2=O)cc1 the results were mIDH1 inhibitor 2%, rTrxR1 inhibitor 31% and TrxR1 substrate 2%.
`Cc1ccc(N/N=C/C=C/c2ccco2)cc1` gave Giardia kill -12, mIDH1 inhibitor 5%, rTrxR1 inhibitor 5%[57.1 µM], TrxR1 substrate 3%[2.29 µM], BRCA1 expr up 7.9µM* and IL2 activator -1.
For CCn1nc(-c2cccs2)nc2c(=O)n(C)c(=O)nc1-2 the results were Giardia kill 4, mIDH1 inhibitor 11%, rTrxR1 inhibitor inconclusive, TrxR1 substrate 45µM*, BRCA1 expr up -105% and IL2 activator 1.
`COc1ccc(-n2nc(C(=O)NCC(=O)N3CCC4(CC3)OCCO4)c3ccccc3c2=O)cc1Cl` gave Giardia kill 6, mIDH1 inhibitor 2%, rTrxR1 inhibitor 11%, TrxR1 substrate 6%, BRCA1 expr up 10µM* and IL2 activator -3.
For Cc1ccnc(-n2c(C)cc(C=C3C(=O)N(C)C(=S)N(C)C3=O)c2C)c1 the results were Giardia kill 9, mIDH1 inhibitor -8%, rTrxR1 inhibitor 18µM*, TrxR1 substrate -8%, BRCA1 expr up 9% and IL2 activator 2.
